# Source: PubChem BioAssay
# Many of the other results were omitted from the sample, so hits are more common in it than they were.
# FBPA Giardia inh: qHTS Assay for Inhibitors of Fructose-1,6-bisphosphate Aldolase from Giardia Lamblia; A8B2U2; 290,000 tested, 0.71% active; Potency, µM (doses to about 59.6 µM), for inactives: at the highest dose activity, negative = inhibition, actives largely listed as inhibitors; purified Giardia FBPA; further: potency means the concentration at half of the fitted maximal effect; on the % scale 0 is the no-effect control and ±100 the full control effect; nearly all actives have a fitted effect of over 55% in size
#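 40 nM FBPA preincubated 10 min at RT with compound (up to 57.5 uM final), then substrate plus GAPDH/TPI/NAD/arsenate coupling and diaphorase/resazurin added. Fluorescence read after 20 min at RT, 525/598 nm.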
# Cycloheximide cs: Cycloheximide Counterscreen for Small Molecule Inhibitors of Shiga Toxin; cell reporter, cycloheximide protein synthesis inhibition counterscreen; max response, %; 300,000 tested, 12% active; AID 2314, 2010; in the data active means max response mostly above about 13%, no sharp cut-off; inactive means mostly below about 14%; further: read at 38.3 µM for the half of the compounds with a filed dose; 0% is about no effect
# Sm TGR inh: qHTS Assay for the Inhibitors of Schistosoma Mansoni Peroxiredoxins | Potency, µM (titrated, usually from 114 µM), for inactives: at the top dose activity change, negative = inhibition, most hits filed as inhibitors | Schistosoma mansoni thioredoxin glutathione reductase (TGR), Q962Y6 | purified TGR, DTNB reduction, TNB absorbance 405 nm | 360,000 tested, 3% active; further: potency means the concentration at half of the fitted maximal effect; on the % scale 0 is the no-effect control and ±100 the full control effect; nearly all actives have a fitted effect of over 60% in size
#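 Kinetic colorimetric format: TGR-catalysed, NADPH-driven DTNB reduction monitored via TNB absorbance. Enzyme dispensed at 20 nM; compound exposure 15 min at room temperature before reaction start.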
# Tb PYK inh: qHTS of Trypanosoma Brucei Inhibitors | pyruvate kinase (Trypanosoma brucei), Q57TT1 | TbPYK enzyme, Kinase-Glo Plus ATP luminescence, 45 min | Potency, µM (titrated, usually from 76.8 µM), inactives show at the top dose activity, negative = inhibition, actives largely listed as inhibitors | 410,000 tested, 0.12% active; further: potency means the concentration at half of the fitted maximal effect; on the % scale 0 is the no-effect control and ±100 the full control effect; nearly all actives have a fitted effect of over 50% in size
#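 Readout: single end-point luminescence (Kinase-Glo Plus, 10 min). Reaction conditions were TbPYK/substrate plus 130 uM ADP, 45 min at RT, pH 7.2 TEA buffer. No-enzyme wells served as controls, and data were normalized before concentration-response fitting.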
# Shiga toxin inh: A qHTS for Small Molecule Inhibitors of Shiga Toxin; inhibition, % at 38.7 µM; 290,000 tested, 9.2% active; Vero cells, Shiga toxin protein synthesis inhibition reporter; AID 2315, 2010; in the data active means inhibition mostly above about 28%, no sharp cut-off; inactive means mostly below about 43%; further: 0% is about no effect
# LmPK inhibitor: qHTS Assay for Inhibitors of Leishmania Mexicana Pyruvate Kinase (LmPK); Q27686; purified LmPK, Kinase-Glo ATP luminescence, 1 h; Potency, µM (titrated, usually from 57.5 µM), without a hit: at the highest dose activity change, negative = inhibition, actives largely listed as inhibitors; 290,000 tested, 0.37% active; AID 1721, 2009; further: potency means the concentration at half of the fitted maximal effect; on the % scale 0 is the no-effect control and ±100 the full control effect
# Target sequence (Q27686 whole entry, looked up): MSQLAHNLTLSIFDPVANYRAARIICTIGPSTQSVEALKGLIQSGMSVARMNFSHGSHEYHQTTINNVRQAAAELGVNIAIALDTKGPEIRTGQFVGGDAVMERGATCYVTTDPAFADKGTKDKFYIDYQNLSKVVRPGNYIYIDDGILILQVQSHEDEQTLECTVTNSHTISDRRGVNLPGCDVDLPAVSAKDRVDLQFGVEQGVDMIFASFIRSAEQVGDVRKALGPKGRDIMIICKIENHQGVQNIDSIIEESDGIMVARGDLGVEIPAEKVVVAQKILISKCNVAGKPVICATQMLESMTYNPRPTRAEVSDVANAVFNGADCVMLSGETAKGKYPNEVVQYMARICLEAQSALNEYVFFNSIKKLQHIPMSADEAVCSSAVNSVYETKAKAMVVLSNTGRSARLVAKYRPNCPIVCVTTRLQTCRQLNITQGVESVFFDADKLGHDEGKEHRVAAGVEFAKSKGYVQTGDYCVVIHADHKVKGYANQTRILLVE
#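 Pyruvate kinase activity monitored as ATP production (luciferase luminescence). Conditions: 0.1 nM enzyme, 0.5 mM PEP, 0.1 mM ADP, 1 h, RT; normalized against uninhibited and no-enzyme wells.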
# An asterisk follows results filed as active; ? = inconclusive; . = no result shown; [ ] = remark or other dose. Unless noted, the call rests on the fitted dose curve; in most records, active means well fitted curve in the direction sought with a large enough effect; inconclusive means small, poorly fitted or top-dose-only effect, or another doubt; inactive means no such curve, though single readings can be large; an effect the other way counts as inactive or inconclusive.
SMILES,FBPA Giardia inh,Cycloheximide cs,Sm TGR inh,Tb PYK inh,Shiga toxin inh,LmPK inhibitor
CCc1ccc(NC2CC(=O)N(CCc3ccc(OC)c(OC)c3)C2=O)cc1 (stereo unspecified),0%,-2,14µM*,-21%,21,0%
Cc1ccc(/C=C/c2nnc(-c3cccs3)o2)cc1,0%,46*,0%,1%,48*,-12%
CCc1nc2ccc(C(=O)NCc3cccs3)cn2c1N(CCC(C)C)CCN(C)C,.,.,.,4%,.,.
S=c1[nH]nc(CCc2ccccc2)n1-c1ccccc1,7%,3,3%,?,-5,3.5µM*
CC(C)CNC(=O)C1(C)CCCCCN1C(=O)c1cc(C#N)cs1 (stereo unspecified),.,.,.,1%,.,.
COc1ccc(-c2cn3nc(N4CCCC(C(=O)NCc5ccccc5Cl)C4)sc3n2)cc1 (stereo unspecified),.,.,1%,3%[15.4 µM],.,.
COc1ccc(CN2CCN(C(=O)CC(C)C)CC2)c(OC)c1OC,?,12,1%,3%,-1,-3%
Cc1cc(/C=N/Nc2ccc([N+](=O)[O-])cn2)c(C)n1-c1ccccc1,-9%,27*,-27%,-3%,78*,6%
CC1CCCCC1NC(=O)NC(=O)CCl (stereo unspecified),-17%,0,14µM*,-5%,-1,3%
CC(=O)c1cc2ccc(O)cc2oc1=O,9%,-3,1%,1%,-8,-12%
O=C(NCCC(=O)N1CCN(c2ccc(F)cc2)CC1)c1ccco1,.,.,45µM*,3%,.,.
Cc1ncc([N+](=O)[O-])n1C[C@H](O)CCl,9%[21.7 µM],.,.,2%[33.2 µM],.,.
CC(=O)Nc1cccc(C(=O)Nc2cccc(S(=O)(=O)NCc3ccco3)c2)c1,.,.,-17%,1%,.,.
CC(O)(c1cccnc1)c1nc(-c2cccc(C#N)c2)cs1 (stereo unspecified),.,.,.,0%,.,.
O=C(O)c1ccc(-c2c[nH]c3ccc(-c4ccccc4)cc23)cc1C1CCCC1,.,.,.,7%,.,.
CC(C)(C)c1ccc(CSc2nc3c(c(=O)[nH]2)CCCC3)cc1,.,.,-11%,-1%,.,.
CCC(=O)N1c2ccc(S(=O)(=O)CCC(=O)N3CCN(c4ccc(F)cc4)CC3)cc2CC1C (stereo unspecified),.,.,5.6µM*,0%,.,.
COc1ccc(CCCNC(=O)C2Cc3c(-c4ccccc4)ccnc3O2)cc1 (stereo unspecified),.,.,.,-4%,.,.
O=C(NCC1CC1)Nc1cccc(C(F)(F)F)c1,4%,3,-9%,-16%,17,8%
COC(=O)c1cc2sc(C)cc2n1CC(=O)Nc1cccc(SC)c1,.,.,0%,1%,.,.
Cc1ccc(S(=O)(=O)NCC(c2ccco2)N2CCN(c3ccccc3F)CC2)cc1 (stereo unspecified),.,.,5%,-2%,.,.
O=C(Nc1cc2c(cc1Cl)OCCCO2)c1ccccc1,-7%,31*,1%,-9%,99*,8%
O=S(=O)(c1ccccc1)N1CCN(c2nc(-c3ccc(F)cc3)nc3cc(Cl)ccc23)CC1,.,13,.,.,-3,.
O=C(N/N=C/c1ccccc1Cl)c1ccc(F)cc1,?,56*,3%,1%,72*,-10%
CCOC(=O)c1cnc2nc(C)[nH]n2c1=O,1%,-3,-1%,-4%,-5,-15%
SMILES,FBPA Giardia inh,Cycloheximide cs,Sm TGR inh,Tb PYK inh,Shiga toxin inh,LmPK inhibitor
CCN1CCN(C(=O)c2ccc3c(=O)n(CCc4ccccc4)c(=O)[nH]c3c2)CC1,3%,20*,-1%,4%,59*,2%
CC(C)c1ccc(OC(=O)c2cc(-c3ccccc3)on2)cc1,.,.,1%,0%,.,.
O=[N+]([O-])c1ccccc1/C=N\N1CCN(Cc2ccccc2Cl)CC1,-1%,16*,5%,-1%,15,-5%
COc1ccc(OC)c2sc(N3CCc4ccccc4C3)nc12,-14%,18,-3%,0%,51,2%
O=C(/C=C/c1ccc(Cl)c([N+](=O)[O-])c1)Nc1cccnc1,3%,12,-1%,3%,17,-4%
CC(=O)c1ccc(NC(=O)CSc2nnc(NC(=O)CN3CCOCC3)s2)cc1,-1%,18,-2%,-6%,62*,-1%
CCCCS/C(N)=N/N=C/c1cc(C)ccc1O,-6%,44*,6%,-10%,82*,-4%
COc1ccc(NC(=O)C(C)SCc2ccccc2)cc1OC (stereo unspecified),1%,6,-9%,-2%,-3,-1%
CC(=NCc1ccco1)c1c(O)n(C)c(=O)n(C)c1=O,16%,10,-17%,-14%,17,-5%
N#C/C(=C\c1ccccn1)c1ccccn1,0%,33*,-29%,2%,61*,-1%
CCOC(=O)c1ccc(N2C(=O)C3CC=CCC3C2=O)cc1 (stereo unspecified),0%,19*,3%,-1%,21,-2%
O=C(CSc1nnc(-c2ccccn2)o1)Nc1cccc(Cl)c1,-13%,13,-3%,26%,31,1%
C=CCn1c(O)c(C(C)=Nc2ccc(C(=O)OCC)cc2)c(=O)[nH]c1=O,-8%,7,-29%,-4%,43,2%
Cc1ccc(-c2nnc(COC(=O)c3cccs3)o2)cc1,6%,54*,3%,-11%,80*,-4%
CCCNC(=O)c1ccc(S(=O)(=O)c2ccc(OC)cc2)c([N+](=O)[O-])c1,1%,1,2.2µM*,1%,-5,9%
CSCCC1COC(c2cccs2)=N1 (stereo unspecified),1%,39*,9%,-7%,65*,1%[11.5 µM]
CC(C)(C)C1CCc2nc(NC(=O)Cc3ccccc3)sc2C1 (stereo unspecified),.,.,-5%,5%,.,.
Cc1cc(C)n(C(C)CC(=O)Nc2ccc3c(c2)OCCO3)n1 (stereo unspecified),-12%,27,0%,4%,18,7%
Cc1ccc(-c2nc(-c3ccccn3)no2)cc1,6%,-10,5%,?,-11,2.8µM*
COc1ccc(C(=O)Nn2c(SCC(=O)c3ccc(Cl)cc3)nc3ccccc3c2=O)cc1,6%,17*,18%,3%,22,3%
COc1ccc2c(c1)CCc1sc(NC(=O)c3ccc(C)cc3)nc1-2,.,19,-8%,-12%,80,-1%
O=c1[nH]cnc2cc(-c3ccccc3)sc12,-2%,48*,9%,2%,118*,-10%
O=C(Nc1nc(-c2ccccn2)cs1)C12CC3CC(CC(O)(C3)C1)C2,?,34*,1%,-12%,91*,2%
CCOCCCn1c(SCC(=O)Nc2ccccc2)nc2ccccc2c1=O,5%,2,-17%,-3%,3,2%
Nc1c(-c2ccc(Cl)cc2)nnn1-c1ccccc1,-14%,45*,3%,-3%,98*,-8%
O=C(c1cccc(F)c1)N1CCC2(CCCN(Cc3cc(C(F)(F)F)cc(C(F)(F)F)c3)C2)CC1,0%,.,.,-4%,.,.
Cc1c(C(=O)O)sc(S(=O)(=O)N2CCN(C(=O)CC(C)c3ccccc3)CC2)c1C(=O)O (stereo unspecified),.,.,.,-5%,.,.
O=[N+]([O-])c1cccc2ccc(/C=C/c3ccc(F)cc3)nc12,-11%,131*,5%,1%,95*,-3%
